ATG4B inh – ATG4B protease inhibitors, primary screen, biochemical, fluorescence, uHTS | inhibition, % at 8.33 µM | ATG4B cleavage of LC3-PLA2, NBD-HPC fluorescence, 1 h | 340,000 compounds, 0.51% hits | Cysteine protease ATG4B (Homo sapiens), Q9Y4P1; in the data active = inhibition above about 40%
PAFAH1B2 FP inh – PAFAH1B2 enzyme inhibitors, primary screen, biochemical, fluorescence polarization, human | Platelet-activating factor acetylhydrolase IB subunit alpha2 (Homo sapiens), P68402 | recombinant PAFAH1B2, FP-rhodamine activity probe | inhibition, % at 3.39 µM | 340,000 compounds, 1.2% hits | AID 492953, 2010;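 active = inhibition above the mean of all tested compounds plus 3 SD, cut at about 24% in these data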
Target sequence (P68402 whole entry, looked up): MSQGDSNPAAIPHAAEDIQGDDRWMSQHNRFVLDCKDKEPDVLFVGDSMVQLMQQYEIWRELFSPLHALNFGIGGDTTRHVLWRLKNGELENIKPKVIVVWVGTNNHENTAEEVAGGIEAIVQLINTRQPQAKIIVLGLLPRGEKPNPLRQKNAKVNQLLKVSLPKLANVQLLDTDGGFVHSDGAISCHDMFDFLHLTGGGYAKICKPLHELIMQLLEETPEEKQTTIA
pPAFAH inh – pPAFAH enzyme inhibitors, primary screen, biochemical, fluorescence polarization, human; inhibition, % at 3.39 µM; recombinant pPAFAH, FP-rhodamine probe fluorescence polarization; 330,000 compounds, 1.5% hits; AID 463082, 2010; Platelet-activating factor acetylhydrolase (Homo sapiens), Q13093;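 active = inhibition above the mean inhibition across the screen plus 3 SD, cut at about 25% in these data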;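 also: inhibitors block binding of the rhodamine activity-based probe so polarization drops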
PAFAH2 inh – PAFAH2 enzyme inhibitors, primary screen, biochemical, fluorescence polarization, human; Platelet-activating factor acetylhydrolase 2, cytoplasmic (Homo sapiens), Q99487; recombinant PAFAH2, FP-rhodamine activity probe; inhibition, % at 3.39 µM; 340,000 compounds, 0.99% hits;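 active = inhibition above the mean over all tested compounds plus 3 SD, cut at about 30% in these data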;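 also: inhibitors block probe labeling of enzyme so polarization drops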
DAGLB inh – DAGLB lipase inhibitors, primary screen, biochemical, fluorescence, HTS; AID 504411, 2011; HEK293T DAGLB membrane lysate, EnzChek fluorogenic substrate; inhibition, % at 5.17 µM; 340,000 compounds, 0.059% hits; in the data active = inhibition above about 34%
PAFAH1B3 inh – PAFAH1B3 enzyme inhibitors, primary screen, biochemical, fluorescence polarization, human; Platelet-activating factor acetylhydrolase IB subunit alpha1 (Homo sapiens), Q15102; 340,000 compounds, 0.28% hits; inhibition, % at 3.39 µM; recombinant PAFAH1B3, FP-rhodamine probe;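 active = inhibition above the screen-wide average of all tested compounds plus 3 SD, cut at about 25% in these data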
Target sequence (Q15102 whole entry, looked up): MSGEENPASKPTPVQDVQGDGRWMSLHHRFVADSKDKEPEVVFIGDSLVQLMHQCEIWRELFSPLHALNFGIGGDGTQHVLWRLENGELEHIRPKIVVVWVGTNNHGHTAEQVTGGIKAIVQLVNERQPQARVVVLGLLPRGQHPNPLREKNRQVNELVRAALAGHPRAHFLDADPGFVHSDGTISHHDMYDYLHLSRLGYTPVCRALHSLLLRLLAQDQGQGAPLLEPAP
Of the large screens only hits and unclear results are named; the others gave an inactive call. This is a sample that favours compounds with a hit; in the whole collection about 3% have one here.

O=S(=O)(/N=C(/NNS(=O)(=O)c1ccccc1)c1ccccc1)c1ccccc1	none
CC1Cc2ccccc2N1C(=O)COC(=O)CSc1ccc(F)cc1 (stereo not drawn)	PAFAH1B2 FP inh 25.5
CCOc1ccc(N2CSC3=C(C#N)C(c4ccco4)CC(=O)N3C2)cc1 (stereo not drawn)	pPAFAH inh 48
O=C1SC(SCc2ccccc2)=N/C1=C\c1ccco1	pPAFAH inh 32.5
CN(C)C(=O)CCc1ccc2c3c([nH]c2c1)[C@]1(C)[C@@H](C(=O)N2CCOCC2)C[C@H](CC(=O)NCc2cccc(C(F)(F)F)c2)C(=O)N1CC3	none
O=C(OCC12CC3CC(CC(C3)C1)C2)c1ccc(NCc2cc(O)ccc2O)cc1	none (no result: pPAFAH inh)
Cc1ccc(/C=C/C(=O)OCC(=O)Nc2ccccc2Sc2ccccc2)cc1	none
O=C(COC(=O)CCNS(=O)(=O)c1ccccc1F)Nc1nnc(-c2ccccc2)o1	pPAFAH inh 32.7
O=C(COC(=O)CNS(=O)(=O)c1ccccc1)Nc1ncc(Cl)cc1Cl	none
N#Cc1ccc(S(=O)(=O)N2CCN(Cc3cccs3)CC2)cc1	none
Cn1c(CCN2CCCC2)nc2cc(NS(=O)(=O)c3ccc(Cl)cc3)ccc21	PAFAH1B2 FP inh 28
CCN(CC(=O)NCc1ccc(Cl)cc1)C(=O)CSc1ccc(Br)cc1	PAFAH1B2 FP inh 26
O=C(O)/C=C/C(=O)c1c(-c2ccccc2)[nH]c2ccccc12	none
COc1ccc(C2OC34CCCCC3C(C#N)(C#N)C2(C#N)C(=N)O4)cc1 (stereo not drawn)	PAFAH1B2 FP inh 46, PAFAH2 inh 61, PAFAH1B3 inh 50
Cc1cccc2sc(NNC(=O)c3cc(=O)c4ccccc4o3)nc12	pPAFAH inh 27
CCOC(=O)c1ccc(NC(=S)N2CCCC(C(=O)N3CCCC3)C2)cc1 (stereo not drawn)	pPAFAH inh 32
CC(Oc1ccccc1)C(=O)N=C1SC2CS(=O)(=O)CC2N1Cc1ccc(F)cc1 (stereo not drawn)	pPAFAH inh 26
COc1cc(/C=C2\SC(=S)N(NC(=O)c3ccccc3O)C2=O)ccc1O	none
Cc1cc2n(n1)C(c1ccc(N(C)C)cc1)Nc1ccccc1-2 (stereo not drawn)	pPAFAH inh 26
CN(C)/C=N/NC(=O)C1Cc2c(ccc3ccccc23)O1 (stereo not drawn)	none
COc1ccc(CNC(=O)c2coc(=O)c3ccccc23)cc1	none
Cc1ccc(C)c(NC(=O)CN(C)C(=O)c2ccc(S(=O)(=O)N3CCCCCC3)cc2)c1	none
Cc1cc(C(=O)OCC(=O)Nc2c(Cl)cccc2Cl)c(C)o1	none
Cc1ccc(C(=O)/C=C/c2ccc(-c3ccc(C)cc3)o2)cc1	pPAFAH inh 26
Cc1ccc(F)c([C@H]2[C@@H]3C=CCC[C@@]3(C)C(=O)N2Cc2ccccc2)c1	none
Cc1ccc(C)c(NC(=O)COC(=O)c2cc3ccccc3oc2=O)c1	none
CCOc1ccc(NC(=O)CN(C)C(=O)c2ccc3c(c2)C(=O)N(CCC(C)C)C3=O)cc1OCC	none
Cc1ccc(S(=O)(=O)N2CCCN(C(=O)CNC(=O)c3cccc(C)c3)CC2)cc1	none
CSc1ccccc1NC(=O)COC(=O)c1ccc(-n2nc(C)cc2C)cc1	pPAFAH inh 25, PAFAH2 inh 59
Cc1n[nH]c(=S)n1/N=C/c1ccc(OCc2ccc(Cl)cc2)cc1	PAFAH1B2 FP inh 28
CN(C)c1nnnn1-c1ccccc1Oc1ncc(C(F)(F)F)cc1Cl	none
Cc1ccc(CN2CCCC(CO)(Cc3ccccc3C)C2)s1 (stereo not drawn)	none
CCc1ccc(-c2cn(C3CCCCC3)c(=S)[nH]2)cc1	pPAFAH inh 30
COc1ccccc1-c1cc(-c2ccc(O)cc2)nc(N)c1C#N	pPAFAH inh 30.2, PAFAH2 inh 33.0
O=C(N1CCCCC1)C1(c2ccccc2)CCCCC1	PAFAH1B2 FP inh 30
COc1ccc(-c2cc(-c3ccccc3O)[nH]n2)cc1OC	none
CCCN(CCC)C(=O)C1CCCN1S(=O)(=O)c1cccc2nsnc12 (stereo not drawn)	none
COc1ccc(-n2ncc(S(=O)(=O)c3ccccc3)c2-c2ccc(Cl)cc2)cc1	none
COc1ccc(C(=O)NC(CCSC)C(=O)NCc2nnc3ccccn23)cc1 (stereo not drawn)	none (no result: pPAFAH inh)
COc1ccc(-c2ccc3c(c2)S(=O)(=O)c2cccc(C(=O)NCc4cc(C)oc4C(F)(F)F)c2C3=O)cc1OC	none
O=C(COC(=O)c1cccc(S(=O)(=O)N2CCc3ccccc3C2)c1)NCc1ccco1	none
CSc1ccc(S(=O)(=O)NCCSC(C)(C)C)cc1	pPAFAH inh 28
O=C(NCc1cccnc1)c1ccccc1NS(=O)(=O)c1ccc(Br)cc1	none
COc1ccccc1NC(=O)C(=O)NNS(=O)(=O)c1ccc2ccccc2c1	PAFAH1B2 FP inh 34
CCOc1ccc(C(=O)NCc2ccco2)cc1OCC	none
S=c1[nH]nc(-c2ccco2)n1/N=C/c1ccc(Cl)cc1Cl	pPAFAH inh 31
Cc1cc(=O)n2[nH]c(SCc3ccc(Cl)cc3)nc2n1	PAFAH1B2 FP inh 50, pPAFAH inh 26
Cc1nc(CS(=O)(=O)c2ccc(Cl)cc2)sc1C(=O)O	PAFAH1B2 FP inh 24.8
Cc1cc(OCC(=O)N(Cc2ccco2)c2c(N)n(Cc3ccccc3)c(=O)[nH]c2=O)ccc1Cl	none
CCN(CC(=O)NC1CCS(=O)(=O)C1)S(=O)(=O)c1ccc(Cl)cc1C(F)(F)F (stereo not drawn)	none
C/C(=N/NC(=O)c1cc2ccccc2cc1O)c1ccco1	pPAFAH inh 40
O=c1[nH]c(SCc2ccc(Cl)cc2)nc2c1CCC2	PAFAH1B2 FP inh 52, pPAFAH inh 26
O=C(c1nn(Cc2ccccc2)c(=O)c2ccccc12)N1CCc2ccccc2C1	none
Cc1ccccc1-c1n[nH]c(=S)n1Cc1ccccc1	none
Cc1ccc(C)c(OCCC(=O)OCC(=O)NNC(=O)c2ccccc2)c1	pPAFAH inh 31
CC(C)NC(=O)CC1C(=O)NCCN1CC(c1ccccc1)c1ccccc1 (stereo not drawn)	pPAFAH inh 29
Cc1ccccc1C(=O)OC1OC(=O)C(Cl)=C1Nc1ccc(C(=O)O)cc1 (stereo not drawn)	none
O=C(Nc1ccc(Cl)cc1)[C@@H]1[C@@H]2C(=O)N(c3ccc4ccccc4c3)C(=O)[C@@H]2[C@H]2C=CC=NN21	pPAFAH inh 29, PAFAH2 inh 33
CCOC(=O)C1CCN(C(=O)COC(=O)Cc2ccc(Cl)cc2)CC1	pPAFAH inh 30.3
CCc1n[nH]c(=S)n1/N=C/c1ccc2c(c1)OCO2	none
Cc1ccc(C(=O)Nc2cccc(C(=O)N/N=C/c3ccc(F)cc3)c2)cc1	none
COc1ccc(C(=NNc2ccccc2C(=O)O)c2ccc(OC)cc2)cc1	pPAFAH inh 33

From PubChem
